Assay outcomes as filed in PubChem BioAssay.
Tb PYK inh: qHTS of Trypanosoma Brucei Inhibitors; pyruvate kinase (Trypanosoma brucei), Q57TT1; TbPYK enzyme, Kinase-Glo Plus ATP luminescence, 45 min; Potency, µM (series often up to 76.8 µM), actives largely listed as inhibitors; 410,000 tested, 0.12% active; AID 624173, 2012; also: nearly all actives have a fitted effect of over 50% in size
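Quantitative HTS: titrated library compounds versus trypanosomal pyruvate kinase in TEA buffer (pH 7.2) containing KCl, MgCl2, BSA and Tween-20. Reactions were initiated with ADP, 130 uM final. Kinase-Glo Plus luminescence was read after 45 min at RT.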
FBPA Giardia inh: qHTS Assay for Inhibitors of Fructose-1,6-bisphosphate Aldolase from Giardia Lamblia; purified Giardia FBPA; 290,000 tested, 0.71% active; A8B2U2; Potency, µM (titrated, usually from 59.6 µM), hits mostly inhibitors; also: nearly all actives have a fitted effect of over 55% in size
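40 nM FBPA preincubated 10 min at RT with compound (up to 57.5 uM final), then substrate plus GAPDH/TPI/NAD/arsenate coupling and diaphorase/resazurin added. Fluorescence read after 20 min at RT, 525/598 nm.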
Shiga inhibitor: A qHTS for Small Molecule Inhibitors of Shiga Toxin. inhibition, % at 38.7 µM. Vero cells, Shiga toxin protein synthesis inhibition reporter. 290,000 tested, 9.2% active. AID 2315, 2010; in the data active = inhibition mostly above about 28%, no sharp cut-off; inactive = mostly below about 43%
RE007 growth inh: qHTS Assay for Inhibitors of the HIV-1 protein Vpr; S. pombe RE007 Vpr strain, BacTiter-Glo ATP luminescence, 24 h; Potency, µM (doses to about 92.2 µM), most hits filed as inhibitors; 360,000 tested, 0.21% active; active = well fitted falling curve with a large enough effect; inconclusive = small, poorly fitted or top-dose-only effect; inactive = no such curve, though single readings can be large or run the other way; also: nearly all actives have a fitted effect of over 50% in size
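Fission yeast strain RE007, carrying one chromosomally integrated HIV-1 vpr copy, was seeded at OD 0.01 in PMG+AL medium with 23 nL pinned compound. After 24 h at 30 °C and 99% humidity, viability was read by BacTiter-Glo luminescence.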
Cycloheximide cs: Cycloheximide Counterscreen for Small Molecule Inhibitors of Shiga Toxin; cell reporter, cycloheximide protein synthesis inhibition counterscreen; max response, %; 300,000 tested, 12% active; AID 2314, 2010; in the data active = max response mostly above about 13%, no sharp cut-off; inactive = mostly below about 14%; also: read at 38.3 µM for the half of the compounds with a filed dose
LmPK inh: qHTS Assay for Inhibitors of Leishmania Mexicana Pyruvate Kinase (LmPK) | Q27686 | purified LmPK, Kinase-Glo ATP luminescence, 1 h | Potency, µM (titrated, usually from 57.5 µM), hits mostly inhibitors | 290,000 tested, 0.37% active | AID 1721, 2009
Target sequence (Q27686 whole entry, looked up): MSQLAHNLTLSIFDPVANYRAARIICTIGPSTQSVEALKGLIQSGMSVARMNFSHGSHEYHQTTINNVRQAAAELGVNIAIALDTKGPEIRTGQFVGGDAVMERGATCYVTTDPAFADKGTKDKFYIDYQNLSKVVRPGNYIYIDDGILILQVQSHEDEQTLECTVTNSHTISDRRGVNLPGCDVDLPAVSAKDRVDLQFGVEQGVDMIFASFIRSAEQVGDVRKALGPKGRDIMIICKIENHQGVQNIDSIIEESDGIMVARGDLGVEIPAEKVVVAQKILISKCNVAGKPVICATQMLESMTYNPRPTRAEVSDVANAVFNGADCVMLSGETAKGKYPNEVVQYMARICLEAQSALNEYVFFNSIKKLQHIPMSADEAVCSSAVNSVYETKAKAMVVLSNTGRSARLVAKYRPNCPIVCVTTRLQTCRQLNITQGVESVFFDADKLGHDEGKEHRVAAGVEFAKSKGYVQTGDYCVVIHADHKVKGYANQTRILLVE
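Screened at intermediate enzyme activity to detect both inhibitors and activators: LmPK at 0.1 nM, with a 0.5 nM enzyme column as activation reference. PEP 0.5 mM, ADP 0.1 mM; ATP detected by luminescence after 1 h.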
A number is an active result; i = inactive; ? = inconclusive; nt = not tested or not shown; + = active, no number; [ ] = another dose, or the depositor's remark. The sample as a whole holds a higher share of hits than the screen did. Unless noted, calls follow the shape of the dose curve; as a rule, active = well fitted curve in the direction sought with a large enough effect; inconclusive = small, poorly fitted or top-dose-only effect, or another doubt; inactive = no such curve, though single readings can be large; an effect the other way counts as inactive or inconclusive.

SMILES	Tb PYK inh	FBPA Giardia inh	Shiga inhibitor	RE007 growth inh	Cycloheximide cs	LmPK inh
O=C(Nc1ccccc1Cl)c1ccc(Cl)cc1Cl	i	i	54.1	i	53.7	i
CCCCN(CC)C(=O)Cn1nc(C)c2c(C)n(-c3ccccc3)nc2c1=O	i	nt	nt	nt	nt	nt
CCOC(=O)c1[nH]c2ccc(OC)cc2c1C	i	i	73.4	i	28.9	i
Clc1ccc(CCNC(c2cccc(Cl)c2)c2nnc(-c3ccccc3)o2)cc1 (stereo unspecified)	i	nt	nt	nt	nt	nt
Cc1csc(NC(=O)c2sc3nc(-c4cccs4)ccc3c2N)n1	i	i	69	i	41	i
Cc1cc(-n2cnnn2)ccc1C(C)C	i	i	i	i	23	i
N#Cc1ccc(CN2CCCC3(CCN(C(=O)c4ccncc4)CC3)C2)cc1	i	i	nt	nt	nt	nt
Cc1cc(C)c(S(=O)(=O)NCc2ccc3c(c2)CCN3C(=O)c2ccccc2)c(C)c1	i	nt	nt	nt	nt	nt
O=C(CSCc1ccc(Cl)cc1)Nc1ccc2c(c1)OCO2	i	i	i	i	i	i
CCOC(=O)c1sc(N2N=C(C)C(N=Nc3cccc(C)c3)C2=O)nc1C (stereo unspecified)	i	i	i	i	i	i
COC(=O)c1ccc(NC(=S)Nc2ccc(O)cc2)cc1	i	i	i	i	i	i
Cc1c(/C=N/Nc2ccc(C(=O)O)cc2)c2ccccc2n1C	i	i	i	i	42.4	i
O=C(O)c1cc(-c2ccccc2Cl)n[nH]1	i	i	i	i	i	i
CC(=O)Nc1ccccc1NS(=O)(=O)c1ccccc1NO	nt	nt	i	nt	i	nt
CC(C)c1ccc(NC(=O)c2ccc3snnc3c2)cc1	i	nt	i	i	i	i
Cc1cc(=O)oc2cc(OCC3CC(c4ccc(Cl)cc4)=NO3)ccc12 (stereo unspecified)	i	i	i	i	i	i
Cc1cccc(Cn2c(=O)n3nc(-c4ccccc4)nc3c3ccccc32)c1	i	nt	nt	nt	nt	nt
Cc1ccc(Oc2cc(C)nc(-c3ccccc3O)n2)cc1	i	i	i	i	36.6	i
COC(=O)c1ccc(/C=N/NC(=O)c2cccc(F)c2)cc1	i	i	105	i	61	?
O=C(Oc1c(Cl)cc(Cl)c2cccnc12)c1cccc([N+](=O)[O-])c1	i	i	i	8.91µM	i	i
Cc1cccc(/C(N)=N/OC(=O)CCCc2ccccc2)c1	i	nt	66	i	57	i
Cc1ccc(CSc2nnc3[nH]c(=O)cc(C)n23)cc1	i	nt	nt	nt	nt	nt
O=C(NC1CCCCCCC1)c1cccc(Cl)c1	i	i	64.1	i	40.5	i
CC1SCC(NC(=O)c2cccc(Cl)c2)CS1 (stereo unspecified)	i	i	i	i	i	i
Cc1nn(-c2ccccc2)c(N2CCCC2)c1/C=C1\N=C(c2ccc(F)cc2)OC1=O	i	i	i	i	i	i
SMILES	Tb PYK inh	FBPA Giardia inh	Shiga inhibitor	RE007 growth inh	Cycloheximide cs	LmPK inh
CCOC(=O)c1sc(NN=C(C(=O)OC)C(=O)OC)c(C(=O)OCC)c1C	i	i	31.9	i	i	i
COc1ccc2cc(C(=O)N3CCN(c4ccc(F)cc4)CC3)[nH]c2c1	i	i	i	i	i	i
CC(C)(C)c1cc(C(=O)NNc2cccc(Cl)c2)n(Cc2ccccc2)n1	i	i	46	i	20	i
CN(C)/C=C(\C#N)C(=O)Nc1ccc(O)cc1F	i	i	i	i	i	i
COc1ccccc1-c1c(C)nn2c(N3CCN(c4ccc(F)cc4)CC3)cc(C)nc12	i	nt	nt	nt	nt	nt
Cc1cccc(NC(=O)Nc2ccc(Cl)cc2)n1	i	i	39	i	22	i
CC(C)(C)c1ccc(C(=O)N/C(=C\c2cccs2)C(=O)NCc2ccco2)cc1	i	i	i	i	33	i
CCOc1ccc(C(=O)Nc2ccc(Cl)c(-c3nc4cc(C)cc(C)c4o3)c2)cc1	i	nt	nt	nt	nt	nt
CN(C)c1ccc(/C=C/C(=O)c2ccccc2)cc1[N+](=O)[O-]	i	i	+	i	62	i
COc1ccc(/C(C)=N/NC(=O)C2CC2)cc1	i	i	42.4	i	i	i
CCOC(=O)Cc1csc(N/N=C/c2ccccc2)n1	i	i	104.1	i	60.9	i
CCOc1ccc(Nc2nc(N)c(C(=O)c3ccccc3Cl)s2)cc1	i	nt	nt	nt	nt	nt
COc1cc(/C=C2\OC(=O)c3c(OC)cccc32)ccc1O	i	i	100	i	79	i
O=C(NCCc1ccc(F)cc1)c1cccc(NC(=O)c2ccccc2)c1	i	i	i	i	23	i
O=c1[nH]c2ccc(NCc3ccc(OCc4ccccc4Cl)cc3)cc2[nH]1	i	i	i	i	23.5	i
CC(C)n1c(CN(C)c2ccccc2)nc2ccccc21	i	i	i	i	i	i
Cc1ccc(C)c(-n2c(-c3ccncc3)n[nH]c2=S)c1	?	?	i	i	i	20µM
Cc1ccc(N(C)S(=O)(=O)c2ccc(-c3coc(C)n3)cc2)cc1	i	nt	nt	nt	nt	nt
COCCn1c(=O)c(-c2ccc(Cl)cc2)nc2cnc(N3CCOCC3)nc21	nt	i	nt	nt	nt	nt
Cc1ccc2nc(NCc3ccccc3)c(C#N)cc2c1	i	?	i	i	i	i
CCOC(=O)c1c(C)[nH]c(C)c1S(=O)(=O)N1CCCC(C(=O)Nc2cc(C)ccc2C)C1 (stereo unspecified)	i	nt	nt	nt	nt	nt
COc1ccc(NC(=O)c2ccc3c(=O)n4nc(Nc5cc(C)ccc5C)sc4nc3c2)cc1	i	nt	nt	nt	nt	nt
CNC(=S)N/N=C/c1ccc(-c2ccc(Cl)c([N+](=O)[O-])c2)o1	i	i	i	i	i	i
O=C(Nc1nnc([C@@H]2C[C@H](O)[C@@H](CO)O2)s1)c1cccs1	i	nt	nt	i[18.4 µM]	nt	nt
Cc1ccc2c(CSc3nnc4ccccn34)cc(=O)oc2c1C	i	i	60	i	i	i
Cc1ccc(CNC(=O)c2csc3c2CCCCC3)cc1	i	i	i	i	i	i
CCSc1ccccc1C(=O)Nc1cccc(OC)c1	i	i	i	?	14.9	i
CCOc1cc(N2CCOCC2)c(OCC)cc1NC(C)C(=O)N1CCN(CC)CC1 (stereo unspecified)	i	5µM	i	i	i	i
O=C(N/N=C/c1ccccc1)c1ccc(NC(=O)c2ccc(F)cc2)cc1	i	i	58	i	49	i
Cc1ccc(C(=O)Nc2ncc(Cc3ccccc3)s2)o1	nt	i	80.4	i[3.69 µM]	42.3	?
